# The campaign covered roughly 4,800 compounds. About 420 (8.8%) showed an effect of 50% or more. Only a selection was taken, and strong results are over-represented in it overall.
# System: Plasmodium falciparum
# Experiment: Confirmatory screen in NF54 nanoGlo assay, in single point, at 2uM, 72h
# Assay type: functional, Erythrocyte
# Conditions: timepoint 72 hour
row,Compound,% Inhibition
1,CCc1cc(C(=O)N[C@@H](C)c2ccccc2)c2c(C3CC3)nn(Cc3ccccc3)c2n1,-6%
2,O=S(=O)(N[C@H](c1nccs1)C1CC1)c1c(F)cccc1Cl,0%
3,C[C@H]1CC(C)(C)N(C)c2ccc(/C=C/c3c(C(=O)O)cnc4ccnn34)cc21,7%
4,Cc1ccccc1Cn1nc2ccc(S(=O)(=O)N3CCOCC3)cn2c1=O,4%
5,COCCN(CC1CN(Cc2cccs2)CC1c1cccc(F)c1)C(=O)C(C)C (configuration not stated),-3%
6,CC(C)(C)OC(=O)N1CCC2(CC1)NN=C1C=C(N3CCN(c4ccccc4F)CC3)N=CN12,-8%
7,CCN1CCN(C2CCN(c3ncc(F)c(OC)n3)CC2)CC1,48%
8,CCC(C)NCC(O)Cn1c(-c2ccccc2)c(-c2ccccc2)c2cc(C)ccc21 (configuration not stated),92%
9,Cc1ccc(C2=C[C@@H](c3ccc(Cl)cc3)n3nc(NC(=O)c4ccccc4)nc3N2)cc1,94%
10,Cc1c(C(=O)N2CCCCC2)cccc1N1CCNC1=O,-15%
11,Cc1c(-c2nn3c(Cc4ccc(Cl)cc4)nnc3s2)cnn1-c1ccccc1,-16%
12,Cc1ccc(-c2ccnc3c(C(=O)NC4CC4)cnn23)cc1C,-2%
13,COc1cccc(NC(=O)N2CC(O)CC2C2CCCCC2)c1 (configuration not stated),-3%
14,O=C(CN1CCOC2CCCCC21)N1CCOC2CCCCC21 (configuration not stated),-9%
15,O=c1c2ccccc2nnn1-c1ncc(C(F)(F)F)cc1Cl,-9%
16,CCOc1ccccc1C(=O)Nc1c(-n2cnnc2)nn(C)c1C,2%
17,Cc1ccc2c(c1)c1c(n2S(=O)(=O)c2ccc(C(C)(C)C)cc2)CCCN(C)C1,76%
18,CC(=O)N[C@H]1[C@H](c2ccccc2)N(CCCc2ccccc2)CC[C@@]1(C)O,1%
19,O=C(NCc1cccnc1)c1cnn2c3c(cnc12)CCCC3,-4%
20,CC1(C)C[C@@H](NC(=O)c2cc3[nH]cnc3cc2F)CCO1,7%
21,O=C(Oc1cccc2cccnc12)c1ccc(-c2ccccc2)cc1,2%
22,O=C(NCCCN1CCOCC1)c1ccc(-c2cnc(NC3CCCCC3)nc2)cc1,-8%
23,CC(CNc1ccccn1)N1CCOCC1C (configuration not stated),-5%
24,Cn1ccnc1C1CC(NC(=O)c2cc3c(s2)CCC3)CCO1 (configuration not stated),0%
25,O=S(=O)(c1ccccc1)N1CCC(Nc2ccc(Br)cc2)CC1,10%
26,O=C(c1ccoc1)N1CCC[C@H](C(=O)N2CCN(C(c3ccccc3)c3ccccc3)CC2)C1,-1%
27,O=C(c1cnc2ccc(F)cc2c1N1CCC(Cc2ccccc2)CC1)N1CCCC1,2%
